± gives the uncertainty stated by the source. In all, about 9,900 compounds were measured (“viability index relative to DMSO control”: median about 1, lowest 2% from about 0.85 on). The sample holds the lowest values, similar compounds and a random draw of the others, so the mix is not that of the screen.
Test system: Plasmodium falciparum NF54 stage V gametocytes
Assay: viability index relative to DMSO control (fraction); higher = less gametocyte killing
Conditions: 2.5 µM, incubation time: 72 h
Method in brief: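 P. falciparum NF54 stage V gametocytes (serum-free medium, 0.75% gametocytemia, 1.25% hematocrit) were exposed to compound at 2.5 µM for 72 hr at 37°C under low oxygen, then stained with MitoTracker Red CMXRos and saponin for one to two hours. Red particles of 20–70 µm2 in one field per well were counted, and the viability index is that count scaled to the plate mean of solvent-only wells.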

[1] = library set: Broad Institute DOS
[2] = library set: Broad Institute Blood Stage

| SMILES | viability index [1] | viability index [2] |
| --- | --- | --- |
| O=C(Nc1cc(F)ccc1F)N1CCCCN2[C@@H](CO)[C@@H](c3ccc(C4=CCCCC4)cc3)[C@@H]2C1 | 0.818 ± 0.063 |  |
| C[C@@H]1CN([C@H](C)CO)C(=O)c2cc(C#Cc3ccccc3)cnc2O[C@@H]1CN(C)C(=O)c1ccccc1 | 0.966 ± 0.057 |  |
| C[C@H]1CN([C@@H](C)CO)C(=O)c2cccc(NC(=O)C3CCOCC3)c2O[C@@H]1CN(C)C(=O)Nc1cccc2ccccc12 | 1.03 ± 0.11 |  |
| CC(=O)N1[C@H](CO)[C@@H](c2ccccc2)C12CN(Cc1ccc(Cl)cc1)C2 | 1.06 ± 0.056 |  |
| OC[C@@H]1[C@@H](c2ccc(-c3cccnc3)cc2)[C@@H]2CN(Cc3ccccn3)CCCCN12 | 0.737 ± 0.12 |  |
| CN(C)C(=O)c1cccc(-c2ccc3c(c2)[C@H]2[C@H](CCN2C(=O)Cc2ccccc2)[C@H](CO)N3)c1 | 1.03 ± 0.03 |  |
| CC(C)(C)[S@@](=O)N1Cc2cc(C(=O)NCCc3ccncc3)nc(-c3cccc(-c4ccccc4)c3)c2[C@H]1CCO |  | 0.763 ± 0.047 |
| Cc1ccc(S(=O)(=O)N(C)C[C@@H]2Oc3cc(C#CC4CCCC4)ccc3S(=O)(=O)N([C@@H](C)CO)C[C@H]2C)cc1 | 0.648 ± 0.17 |  |
| CCCC#Cc1ccc2c(c1)[C@@H]1[C@@H](CCN1S(=O)(=O)c1cccc(F)c1)[C@@H](CO)N2C | 1.12 ± 0.051 |  |
| O=C(C[C@@H]1C=C[C@@H](NC(=O)c2ccc3c(c2)OCO3)[C@@H](CO)O1)NC1Cc2ccccc2C1 | 0.963 ± 0.11 |  |
| COc1ccc(S(=O)(=O)Nc2ccc3c(c2)C(=O)N([C@H](C)CO)C[C@H](C)[C@@H](CN(C)Cc2ccc(C(F)(F)F)cc2)OCCCC[C@H](C)O3)cc1 | 1.07 ± 0.051 |  |
| CC(=O)N1C[C@@H]2N[C@H](C1)[C@H]2c1ccc(-c2ccccc2)cc1 | 1.11 ± 0.016 |  |
| COc1ccc(C(=O)Nc2ccc3c(c2)C(=O)N(C)[C@@H]2CC[C@@H](CC(=O)NCC4CC4)O[C@@H]2CO3)cc1 | 1.03 ± 0.11 |  |
| C[C@@H]1CCCCO[C@@H](CN(C)S(=O)(=O)c2ccc(F)cc2)[C@@H](C)CN([C@@H](C)CO)C(=O)c2cc(N(C)C)ccc2O1 | 0 |  |
| C[C@H](CO)N1C[C@H](C)[C@H](CN(C)C(=O)Nc2ccccc2C(F)(F)F)OCc2cnnn2CCCC1=O | 1.03 ± 0.014 |  |
| Cc1noc(C)c1NC(=O)Nc1ccc2c(c1)C(=O)N([C@@H](C)CO)C[C@H](C)[C@H](CN(C)S(=O)(=O)c1cccs1)OCCCC[C@@H](C)O2 | 1.09 ± 0.045 |  |
| COc1ccc2c3c([C@@H](CO)N(C[C@]33CCN(CC4CCOCC4)CC3)C(=O)NC(C)C)n(C)c2c1 | 0.97 ± 0.013 |  |
| CN(C)C(=O)[C@@H]1[C@@H](CO)[C@@H]2Cn3c(ccc(C4=CCCC4)c3=O)[C@H]1N2S(=O)(=O)c1cn(C)cn1 | 0.984 ± 0.045 |  |
| O=C(C[C@@H]1CC[C@@H](NS(=O)(=O)c2ccc(F)cc2)[C@H](CO)O1)N1CCN(c2ccccc2)CC1 | 1.05 ± 0.087 |  |
| C[C@H]1CN([C@@H](C)CO)C(=O)c2cc(/C=C/c3ccccc3)cnc2O[C@H]1CN(C)S(=O)(=O)c1ccccc1F | 1.03 ± 0.12 |  |
| COc1ccccc1C#Cc1ccc([C@H]2[C@H]3CN(C(=O)C4CCC4)CCCCN3[C@H]2CO)cc1 | 0.971 ± 0.013 |  |

| SMILES | viability index [1] | viability index [2] |
| --- | --- | --- |
| CC(C)C[C@H]1COCc2cn(nn2)CC[C@@H](Cc2ccc(Cl)cc2)C(=O)N1 | 0.955 ± 0.036 |  |
| O=S(=O)(c1ccc(F)cc1)N1C[C@@H]2N[C@H](C1)[C@@H]2c1ccc(/C=C/c2ccccc2)cc1 | 0.78 ± 0.029 |  |
| COc1ccccc1C#Cc1ccc([C@@H]2[C@@H](CO)N3CCCCN(CCC(F)(F)F)C[C@H]23)cc1 |  | 0.759 ± 0.06 |
| CO[C@@H](CN(C)C(=O)c1cc(Cl)cc(Cl)c1)[C@@H](C)CN(C(=O)Nc1ccc(F)cc1)[C@@H](C)CO | 1.04 ± 0.018 |  |
| O=C(NCc1ccccc1)[C@H]1[C@H](CO)[C@H]2Cn3c(cccc3=O)[C@@H]1N2C(=O)Cc1ccccn1 | 1.01 ± 0.015 |  |
| C[C@H](CO)N1C[C@H](C)[C@@H](CN(C)C(=O)Nc2ccc3c(c2)OCO3)Oc2c(NC(=O)c3nc4ccccc4s3)cccc2C1=O | 1.01 ± 0.041 |  |
| COc1ccc(NC(=O)Nc2cccc3c2O[C@@H](CN(C)Cc2ccc(C(=O)O)cc2)[C@H](C)CN([C@@H](C)CO)C3=O)cc1 | 0.978 ± 0.065 |  |
| COc1ccc(S(=O)(=O)N(C)C[C@@H]2Oc3ccc(NC(=O)Nc4ccc(C(F)(F)F)cc4)cc3C(=O)N([C@H](C)CO)C[C@H]2C)cc1 | 0.957 ± 0.08 |  |
| O=C(Nc1ccccc1)N1CC(=O)N2[C@H](CO)[C@H](c3ccc(C#CC4CCCCC4)cc3)[C@@H]2C1 | 0.96 ± 0.031 |  |
| O=C(c1cccc(F)c1)N1CC(=O)N2[C@H](CO)[C@H](c3ccc(-c4cccnc4)cc3)[C@H]2C1 |  | 0.771 ± 0.058 |
| C[C@@H]1CCCCO[C@@H](CN(C)C(=O)CCC(F)(F)F)[C@H](C)CN([C@@H](C)CO)C(=O)c2cc(NC(=O)C3CCCCC3)ccc2O1 | 1.13 ± 0.072 |  |
| COc1ccc2c3c([nH]c2c1)[C@@H](CO)N(C[C@]31CCN(CC2CCCCC2)CC1)C(=O)CN(C)C |  | 0.807 ± 0.026 |
| CN1[C@@H]2Cn3c(ccc(-c4ccncc4)c3=O)[C@H]1[C@@H](C(=O)N1CCC(Cc3ccccc3)CC1)[C@@H]2CO | 1.11 ± 0.041 |  |
| C[C@H](NC(=O)C[C@@H]1C=C[C@H](NS(=O)(=O)c2cccc(F)c2)[C@H](CO)O1)c1ccccc1 | 1.08 ± 0.11 |  |
| C/C=C/c1ccc([C@H]2[C@H]3CNC[C@@H]2N3C(=O)Nc2ccc3c(c2)OCO3)cc1 | 1.05 ± 0.093 |  |
| COc1ccc(S(=O)(=O)Nc2ccc3c(c2)CC(=O)N([C@H](C)CO)C[C@H](C)[C@H](CN(C)Cc2ccc(C(=O)Nc4ccccc4N)cc2)O3)cc1 | 0.766 ± 0.044 |  |
| COc1ccc(C#Cc2cccc(-c3nc(C(=O)Nc4ccc(-c5ccccc5)cc4)cc4c3[C@@H](CCO)N(S(=O)C(C)(C)C)C4)c2)cc1OC (some centres not stated) | 1.016 ± 0.0075 |  |
| C[C@@H]1CN([C@H](C)CO)C(=O)CCCn2cc(nn2)CO[C@H]1CN(C)C(=O)Nc1cccc2ccccc12 | 0.99 ± 0.023 |  |
| COCC#Cc1ccc([C@@H]2[C@@H](CO)N3CCCCN(C(=O)NC4CCCC4)C[C@@H]23)cc1 | 1.01 ± 0.02 |  |
| COc1ccc(NC(=O)N2CCCCN3[C@@H](CO)[C@@H](c4ccc(-c5ccccc5F)cc4)[C@@H]3C2)cc1 | 0.993 ± 0.011 |  |
| COc1ccc(S(=O)(=O)N(C)C[C@@H]2Oc3c(NC(=O)c4nc5ccccc5s4)cccc3C(=O)N([C@@H](C)CO)C[C@H]2C)cc1 | 0.979 ± 0.043 |  |
